Screening data deposited in PubChem BioAssay by National Center for Advancing Translational Sciences (NCATS).
VACV Venus inh = qHTS for Stage-Specific Inhibitors of Vaccinia Orthopoxvirus: Venus Reporter Primary qHTS. Vaccinia virus Venus reporter expression, fluorescence. Potency, µM (top dose mostly 36.5 µM), without a hit: at the top dose activity change, negative = inhibition, actives largely listed as inhibitors. 330,000 compounds, 0.46% hits. AID 720580, 2013; calls by dose curve; tested in A549 cells; note: potency is the fitted concentration of half-maximal effect; nearly all actives have a fitted effect of over 30% in size
LmPK inh = qHTS Assay for Inhibitors of Leishmania Mexicana Pyruvate Kinase (LmPK) | Q27686 | purified LmPK, Kinase-Glo ATP luminescence, 1 h | 290,000 compounds, 0.37% hits | AID 1721, 2009 | Potency, µM (doses to about 57.5 µM), for inactives: top-dose activity change, negative = inhibition, hits mostly inhibitors; note: potency is the fitted concentration of half-maximal effect
Target sequence (Q27686 whole entry, looked up): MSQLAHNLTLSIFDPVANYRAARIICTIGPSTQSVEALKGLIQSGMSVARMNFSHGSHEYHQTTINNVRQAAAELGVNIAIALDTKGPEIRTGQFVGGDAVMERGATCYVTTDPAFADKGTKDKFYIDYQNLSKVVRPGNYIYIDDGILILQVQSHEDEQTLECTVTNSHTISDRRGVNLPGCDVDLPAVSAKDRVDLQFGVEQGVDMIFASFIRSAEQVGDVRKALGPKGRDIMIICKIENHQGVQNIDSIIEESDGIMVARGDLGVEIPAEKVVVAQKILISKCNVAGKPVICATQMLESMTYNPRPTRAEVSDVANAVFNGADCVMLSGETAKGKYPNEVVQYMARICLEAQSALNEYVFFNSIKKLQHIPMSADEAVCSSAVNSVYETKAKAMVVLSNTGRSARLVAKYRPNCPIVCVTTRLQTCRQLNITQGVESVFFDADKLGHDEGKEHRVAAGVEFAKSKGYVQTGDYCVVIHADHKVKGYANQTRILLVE
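Kinase-Glo luminescence read after 1 h RT reaction of 0.1 nM LmPK with 0.5 mM PEP and 0.1 mM ADP. Activity scaled between uninhibited and enzyme-free controls.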
Tb PYK inh = qHTS of Trypanosoma Brucei Inhibitors | pyruvate kinase (Trypanosoma brucei), Q57TT1 | TbPYK enzyme, Kinase-Glo Plus ATP luminescence, 45 min | Potency, µM (titrated, usually from 76.8 µM), inactives show top-dose activity, negative = inhibition, hits mostly inhibitors | 410,000 compounds, 0.12% hits | AID 624173, 2012; note: potency is the fitted concentration of half-maximal effect; nearly all actives have a fitted effect of over 50% in size
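Luminescent Kinase-Glo Plus end-point after 45 min room-temperature reaction of T. brucei pyruvate kinase started with 130 uM ADP (final). Buffer TEA 50 mM pH 7.2 with KCl, MgCl2, BSA, Tween-20; titration-based qHTS with fitted concentration-effect curves.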
Vaccinia mCherry = qHTS for Stage-Specific Inhibitors of Vaccinia Orthopoxvirus: mCherry Reporter Primary qHTS; AID 720579, 2013; Potency, µM (series often up to 36.5 µM), for the others: at the highest dose activity change, negative = inhibition, most hits filed as inhibitors; Vaccinia virus mCherry reporter infection, fluorescence; 310,000 compounds, 0.63% hits; calls by dose curve; tested in A549 cells; note: potency is the fitted concentration of half-maximal effect; nearly all actives have a fitted effect of over 35% in size
HCMV inh = qHTS Assay for inhibitors of the human cytomegalovirus (HCMV) | HFF cells, HCMV-luciferase reporter, 72 h; active compounds read low | activity change, negative = inhibition, % at 57.5 µM | 410,000 compounds, 4.5% hits; in the data active = activity change below about -60%; inconclusive = no clear call, values can overlap the other calls; inactive = above about -39%
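Two compound doses tested in HFFs infected with HCMV-luciferase, MOI 1 PFU/cell, 72 h at 37C. Lysate luminescence read with OneGlo; data normalized against buffer-only and 10uM Salinomycin inhibitor controls.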
Numbers without * were called inactive; i = inactive; ? = inconclusive; . = not tested or not shown; ! = not active in a repeat; [ ] = dose if it differs, or a comment. Compounds with a hit are over-represented: about 5% of the library has one in this group of screens. Unless noted, calls come from the whole dose curve; as a rule, active = well fitted curve in the direction sought with a large enough effect; inconclusive = small, poorly fitted or top-dose-only effect, or another doubt; inactive = no such curve, though single readings can be large; an effect the other way counts as inactive or inconclusive. % is set by controls: 0 for no effect and ±100 for the full control effect.

SMILES	VACV Venus inh	LmPK inh	Tb PYK inh	Vaccinia mCherry	HCMV inh
Cc1ccc(C(=O)NC2CCCc3c2cnn3-c2ccc(F)cc2F)cn1 (stereo not given)	.	-7%	.	.	-86*
CCN(CC)c1ccc(C(=C2C=CC(=[N+](CC)CC)C=C2)c2ccc(N(CC)CC)cc2)cc1	.	.	?	.	-105*
c1ccc2c(c1)CC/C2=N/Nc1nc2ccccc2[nH]1	-18%	-6%	-2%	-29%	-112*
Cc1cc2c(Nc3ccc(O)cc3)ncnc2s1	-14%	1%	-9%	?	-69*
Cc1ccc(-c2nc3ncccc3o2)cc1NC(=O)c1cccc(OCC(C)C)c1	?	.	-6%	?	-11
Cc1ccccc1OCC(O)COc1ccccc1C	-7%	.	4%	i	-100*
CC(=O)c1c(C)n(C2CCCCC2)c2ccc(O)cc12	-7%	1%	-13%	-4%	-66*
COc1ccc(OC)c(/C=c2\sc3nc(-c4cccs4)nn3c2=O)c1	-2%	-1%	3%	-8%	20
CCc1nnc(NC(=O)C(NC(=O)c2ccccc2Cl)C(C)C)s1 (stereo not given)	-3%	-3%	0%	i	-31
COc1ccc(C2=NC(C)(C)Cc3cc(OC)c(OC)cc32)cc1OC	.	5%	0%	.	-1
O=C(NCCc1ccc(Cl)cc1)c1ccc(CSCc2ccc(Cl)cc2)o1	-13%	.	-5%	-11%	-30
CCCOc1ccc(N2C(=O)CC(N(Cc3ccco3)C(=O)CC)C2=O)cc1 (stereo not given)	8%	0%	-9%	i	-22
COc1cc(CNCCN2CCOCC2)ccc1OCc1cccc(Cl)c1	-22%	-5%	-12%	.	-16
O=C(COC(=O)c1ccccc1C(=O)c1ccc(Cl)cc1)NCc1ccccc1	.	-1%	-9%	.	-32
O=C(/C=C/c1ccccc1)/C=C/c1ccccc1	10µM*	-22%	-3%	?	-73*
N#Cc1cc([N+](=O)[O-])ccc1NC(=O)CSc1n[nH]c(=O)n1C1CC1	.	.	0%	.	0
CCCCn1c(-c2nonc2NC(=O)c2ccccc2Cl)nc2ccccc21	.	.	-9%	.	-77*
CN(c1ccccc1)c1nc(N)c([N+](=O)[O-])c(NCc2ccccc2)n1	?	-1%	1%	-6%	-23
CN(C)c1cccc2c1c(NC(=O)Nc1ccc(F)cc1F)nn2C	.	3%	-6%	.	-63*
COc1ccc(N2CCN(c3ncnc4c3cnn4C)CC2)cc1	-12%	.	-12%	-13%	-61*
CCN(CC)C(=O)c1ccc(NC(=O)c2ccc3c(c2)NC(=O)CS3)cc1	-13%	.	-2%	-11%	113
N#Cc1cc2cc3c(cc2nc1SCC(=O)N1CCOCC1)OCCO3	12%	-5%	5%	-2%	-61*
COc1ccc2c(c1)CCc1c(C(=O)Nc3c(C)nn(Cc4ccccc4C)c3C)noc1-2	?	.	-4%	?	-66*
O=C(Nc1ncc(Cc2ccc(C(F)(F)F)cc2)s1)c1ccc(-c2cccc([N+](=O)[O-])c2)o1	-29%	-2%	5%	?	?
CCOc1ccc(/C=C/C(=O)c2ccc(-c3ccccc3)cc2)cc1	-7%	-3%	-5%	-11%	-61*
SMILES	VACV Venus inh	LmPK inh	Tb PYK inh	Vaccinia mCherry	HCMV inh
CC1CCc2c(sc3nc(C4CC4)nc(N4CCN(C(=O)c5ccco5)CC4)c23)C1 (stereo not given)	?	.	2%	14µM*	-86*
COC(=O)c1ccc2nc(Nc3nc4c(F)cc(F)cc4s3)sc2c1	-11%	-1%	2%	-11%	-70*
Cc1ccc2nc(-c3ccc(O)c(O)c3)cn2c1	-13%	?	-23%	-4%	15
CN(c1ccccc1)S(=O)(=O)c1cccc(C(=O)NC2CC(C)(C)NC(C)(C)C2)c1	.	.	0%	.	-15
CN(C)c1ccc(-c2n(C)c3ccccc3[n+]2C)cc1	?	-3%	1%	?	-97*
COc1ccccc1NS(=O)(=O)c1ccc2oc(SCC(=O)N3CCNC3=O)nc2c1	.	.	-5%	.	-11
Cc1ccc(-c2cc(Cc3ccccn3)c(=O)[nH]n2)cc1	-7%[7.34 µM]	0%	-3%	i[7.34 µM]	29
CCCC(=O)Nc1ccc(Sc2ccc([N+](=O)[O-])cc2)cc1	-28%	8%	-10%	.	-75*
CCCN(Cc1ccc(N(CC)CC)cc1)CC1CC1	-15%	-1%	-2%	-29%	-66*
CC(C)C(=O)Nc1ncc(Cc2cccc(Cl)c2)s1	-17%	3%	-2%	-14%	-69*
COC(=O)C1=C(CCc2ccccc2)NC(=O)NC1c1ccc(Cl)cc1 (stereo not given)	-29%	.	3%	i	-17
CCc1cccc(C)c1NC(=S)NCc1ccc2c(c1)cc(C)n2C	-1%	1%	6%	?	-91*
COc1ccc(C(=O)Nc2ccccc2C(=O)N(Cc2ccco2)C(C(N)=O)C(C)C)cc1 (stereo not given)	.	1%	0%	.	-76*
Cc1nnc(Oc2ccccc2F)c2ccccc12	.	5%	4%	.	53
CCOc1cc(C2Sc3ccccc3NC3=C2C(=O)c2ccccc23)ccc1O (stereo not given)	-16%	.	-3%	-22%	?
C(=N\Nc1nc2ccccc2[nH]1)/c1cccc2nccnc12	?	0%	-3%	?	-15
CCOCCc1nn2c(=O)cc(COC(=O)c3ccccc3NC(=O)c3cccs3)nc2s1	-5%	.	4%	-2%	4
Nc1nnc(P(c2ccccc2)c2ccccc2)s1	.	-1%	3%	.	-64*
C[C@@]12C(=O)N(Cc3ccccc3)CC(=O)N1[C@H]1c3cc(Cl)ccc3OC[C@@H]1[C@@H]2c1ccccc1	-7%	.	-4%	-3%	-5
CC1(C)Cc2ccccc2-c2nnc(SCc3ccccc3)n21	-28%	1%	0%	-30%	-12
CCCCNc1c(-c2ccc(SC(C)CC)c(OC)c2)nc2ccc(Cl)cn12 (stereo not given)	-11%	.	2%	-5%	-16
CCCOc1cccc(CN2CCCCC2c2cccnc2)c1 (stereo not given)	-15%	16%	-1%	-3%	-37
CN(C)c1cccc2c1c(NC(=O)c1ccc(F)cc1)nn2C	.	-2%	-11%	.	-5
